The values that follow come from PubChem BioAssay (NCATS).

Records with an inconclusive call do not appear. Activity calls are given as the source filed them. The call rests on the fitted dose curve; in most records, active means well fitted cell-killing curve with a large enough effect; inconclusive means small, poorly fitted or top-dose-only effect; inactive means flat fitted curve, though single readings scatter.
On the % scale 0 is the no-effect control and ±100 the full control effect; potency means the concentration at half of the fitted maximal effect.

A short description of the experiment: qHTS of pediatric cancer cell lines to identify multiple opportunities for drug repurposing: Primary screen for TC32 cells (AID 1347089). Further: nearly all actives have a fitted effect of over 60% in size. Conditions: TC32 Ewing sarcoma viability, CellTiter-Glo luminescence, 48 h; series mostly up to 45.8 µM; activity change, negative = cytotoxic: at the top concentration. The source says: Drug repurposing or repositioning has been offered as a strategy for drug development in oncology programs. This approach has special potential for childhood cancers and other rare or orphan diseases, where the expected return on new drug development has been a disincentive to pharmaceuticals.
In this project we exploit the poly-pharmacology of drugs to discover new indications via phenotypic screening of a panel of 19 well-characterized cell lines derived from solid tumors seen in children and adolescents. The goal is to identify approved drugs with previously unrecognized anticancer properties that has the potential to reveal new mechanisms and biological processes involved in carcinogenesis or drug resistance. We employed a titration-based paradigm (quantitative high-throughput screening or qHTS), where all compounds were tested at multiple concentrations for their effect on cell viability. Concentration-response curves (CRCs) were derived directly from the primary screen, and both potency and efficacy values were used to identify compounds with robust bioactivity profiles. We screened the NIH Chemical Genomics Center (NCGC) Pharmaceutical Collection (NPC) and Mechanism Interrogation Plate (MIPE) small molecule collections of approved and investigational compounds against these cell lines; and measured metabolically active cells after 48 hours of compound treatment as a proxy for cell viability.
Assay Submitter: Nathalia J. Martinez, National Center for Advancing Translational Sciences, National Institutes of Health, Rockville, MD, USA; email: natalia.martinez@nih.gov
[1] Shen, M et al. Quantitative high-throughput phenotypic screening of pediatric cancer cell lines identifies multiple opportunities for drug repurposing. Oncotarget 2017 Dec 19;9(4):4758-4772. PMID 29435139.
The cells were obtained from University of North Carolina (UNC), Pediatric Preclinical Testing Program (PPT), and Coriell Institute (CI).
qHTS cell viability assay:
Cells were assayed in growth media at a density of 500-1,000 cells/well. Five microliters of cells were dispensed into 1,536-well, white, solid-bottom, TC-treated plates (Greiner Bio One) using a multidrop dispenser and incubated at 37 degrees C, 5% CO2, under a humidified atmosphere for 5 hours. Twenty-three nanoliters of compounds and controls (neutral control DMSO or positive control bortezomib at final concentration of 2.3 uM) were subsequently transferred by Kalypsys pintool. For primary screens, the MIPE collection was tested at 11-point dilutions (final concentrations range from 0.78 nM to 46 µM) and the NPC collection at 8-point dilutions (final concentrations range from 0.59 nM to 46 µM). Compounds tested in follow-up screens were assayed at 11-point dilutions. Cells were incubated for 48 hours, followed by addition of 3 uL of CellTiter-Glo (Promega). After a 15min incubation at room temperature, samples were analyzed for luminescence intensity using a ViewLux High-throughput CCD imager equipped with clear filters.
In the case of `Cc1ccc(Cl)c(Nc2ccccc2C(=O)O)c1Cl`, the “activity change, negative = cytotoxic” value was 9.62% (inactive).

Turning to `Cc1nc2ccccn2c(=O)c1CCN1CCC(C(=O)c2ccc(F)cc2)CC1`, the “activity change, negative = cytotoxic” value was -4.57% (inactive). On the same count and under the same terms, next, `CN(C(=O)CCCOc1ccc2[nH]c(=O)ccc2c1)C1CCCCC1`: -4.29% (inactive); `CCN(CC)CC(=O)Nc1c(C)cccc1C`: 1.44% (inactive); `NC(Cc1ccc(Cl)cc1)C(=O)O` (stereo not given): 11.6% [at 0.594 µM] (inactive).

`OCCN1CCN(CCCN2c3ccccc3C=Cc3ccccc32)CC1`: the “activity change, negative = cytotoxic” value is 11.7% (inactive). The same measure, in the same setting: the figure for `CN(C)CCN(Cc1cccs1)c1ccccn1` is 2.08% (inactive); for `COc1cc(Cc2cnc(N)nc2N)cc(OC)c1OC` it is 1.29% (inactive); for `CC(C)NNC(=O)c1ccncc1` it is 7.41% (inactive). On to `CCN(CC)CCOCCOC(=O)C1(c2ccccc2)CCCC1`, for which the “activity change, negative = cytotoxic” value is 12.8% (inactive). Same read-out and setting: next, `CC[N+](C)(C)c1cccc(O)c1`: 4.89% (inactive). Take `CCCCOCCOCCOCc1cc2c(cc1CCC)OCO2`: the Potency result was “inactive”.

As for `NS(=O)(=O)c1cc2c(cc1Cl)NC(C1CC3C=CC1C3)NS2(=O)=O` (stereo not given), the “activity change, negative = cytotoxic” value was 0.433% (inactive). Turning to `CC(C)(C)NCC(O)c1cc(O)cc(O)c1` (stereo not given), the “activity change, negative = cytotoxic” value was 5.54% (inactive).

As to `CCN(CC)CCNC(=O)c1cc(S(C)(=O)=O)ccc1OC`, the “activity change, negative = cytotoxic” value was 8.82% (inactive). Same read-out and setting: the figure for `CCCN(CCC)C(=O)C(CCC(=O)O)NC(=O)c1ccccc1` (stereo not given) is 8.22% (inactive); for `CCCC(C(=O)OCCN(CC)CC)(c1ccccc1)c1ccccc1` it is -14.3% (inactive). Still for that read-out and setting: the figure for `CN(C)CCCN1c2ccccc2Sc2ccccc21` is -12.7% (inactive); for `CC(C)(C)c1ccc(C(=O)CCCN2CCC(OC(c3ccccc3)c3ccccc3)CC2)cc1` it is 2.65% (inactive); for `CN(C)C(=O)Oc1cccc([N+](C)(C)C)c1` it is 0% (inactive). On the same count and under the same terms, next, `CN/C(=C\[N+](=O)[O-])NCCSCc1ccc(CN(C)C)o1`: -0.283% (inactive). Turning to `C[n+]1cc2c3c(ccc2c2ccc4cc5c(cc4c21)OCO5)OCO3`, the Potency is 3.25 µM (active). On to `COc1ccc(CCN(C)CCCC(C#N)(c2cc(OC)c(OC)c(OC)c2)C(C)C)cc1OC` (stereo not given), for which the “activity change, negative = cytotoxic” value was -2.15% (inactive). The same measure, in the same setting: next, `NC(N)=NC(=O)Cc1c(Cl)cccc1Cl`: 6.1% (inactive).

Regarding `Cc1nc2sccn2c(=O)c1CCN1CCC(=C(c2ccc(F)cc2)c2ccc(F)cc2)CC1`, the “activity change, negative = cytotoxic” value was 3.63% (inactive). The same measure, in the same setting: next, `CC(=O)Nc1nnc(S(N)(=O)=O)s1`: 15.7% (inactive). The same measure, in the same setting: the figure for `COCCCC/C(=N\OCCN)c1ccc(C(F)(F)F)cc1` is -2.36% (inactive); for `CN(C)[C@@H]1C(=O)C(C(N)=O)=C(O)[C@@]2(O)C(=O)C3=C(O)c4c(O)ccc(Cl)c4[C@@H](O)[C@H]3C[C@@H]12` it is 10.8% (inactive). As to `Nc1nc(N)c2nc(-c3ccccc3)c(N)nc2n1`, the Potency was 7.45 µM (active). In the case of `CCN(CC)CCNC(=O)c1ccc(NC(C)=O)cc1`, the “activity change, negative = cytotoxic” value is 6.92% (inactive). Still for that read-out and setting: next, `Cc1cc(C)c(/C=C2\C(=O)Nc3ccccc32)[nH]1`: 3.37% (inactive); `CC(C)NCC(O)c1cc(O)cc(O)c1` (stereo not given): -0.974% (inactive). Still for that read-out and setting: next, `COC(=O)[C@H]1[C@H]2C[C@@H]3c4[nH]c5cc(OC)ccc5c4CCN3C[C@H]2C[C@@H](OC(=O)c2cc(OC)c(OC)c(OC)c2)[C@@H]1OC`: 4.18% (inactive). Same read-out and setting: the figure for `C[C@]12CCC(=O)C=C1CC[C@@H]1[C@@H]2CC[C@@]2(C)[C@H]1CC[C@]2(O)C(=O)CO` is 11.2% (inactive); for `CC(=O)[C@@]1(O)CC[C@H]2[C@@H]3CCC4=CC(=O)CC[C@]4(C)[C@H]3CC[C@@]21C` it is 4.89% (inactive).

As to `CCc1c(C)[nH]c2c1C(=O)C(CN1CCOCC1)CC2` (stereo not given), the “activity change, negative = cytotoxic” value was 8.34% (inactive). As for `CC(=O)[C@]1(O)Cc2c(O)c3c(c(O)c2[C@@H](O[C@H]2C[C@H](N)[C@H](O)[C@H](C)O2)C1)C(=O)c1ccccc1C3=O`, the Potency is 0.47 µM (active).

Turning to `CCCOc1ccccc1-c1nc2n[nH]nc2c(=O)[nH]1`, the “activity change, negative = cytotoxic” value is 3% (inactive). Same read-out and setting: next, `Cc1scc2c1N(C(=O)CN1CCN(C)CC1)c1ccccc1NC2=O`: 2.3% (inactive); `CCOC(=O)C1=C(C)NC(C)=C(C(=O)OC)C1c1cccc(Cl)c1Cl` (stereo not given): 12.5% (inactive).
